Laboratory results: ChEMBL document CHEMBL3988442, “University of Dundee, Small-Polar-MMV Screening Library” (2021)
The whole screen tested about 48,000 compounds, of which about 13,000 (27%) showed an effect of 50% or more. Some of the results follow.

Test system: Wolbachia pipientis
Assay: Anti-Wolbachia Cell-Based Screen
Format: functional
Set-up: scale not given: in the data most compounds retested in dose-response had high values
Conditions: 5 µM

Row | SMILES | Percent Effect
1 | CCCOC1CCCN(c2ncnc3c2CCN(C(=O)C2CC2)C3)C1 (configuration not stated) | 1.517%
2 | Cc1noc([C@@H]2C[C@H]3OCC[C@H]3N(Cc3sccc3C)C2)n1.O=C(O)C(F)(F)F | 9.269%
3 | CC(=O)N(Cc1ncc(C(C)C)o1)C1CCN(CCn2cccn2)C1 (configuration not stated) | 8.925%
4 | CC(Cc1cccc(F)c1)C(=O)NS(=O)(=O)c1ccc(F)cc1 (configuration not stated) | -6.109%
5 | CN(C)C(=O)CO[C@@H]1CC[C@H]2[C@H]1OCCN2C(=O)C1CCOCC1 | 4.998%
6 | COc1ccc(F)cc1C(C)NC(=O)Nc1nnc(C)s1 (configuration not stated) | -6.536%
7 | CC1=Nc2c(c(=O)[nH]n2C2CCOCC2)C(c2cccc(Br)c2)S1 (configuration not stated) | 2.755%
8 | c1ccc(CN2CCC(NCCSc3cnn[nH]3)C2)cc1 (configuration not stated) | -16.66%
9 | O=c1c(-c2ccnc(N3CCCC[C@@H]3CO)n2)cnc2sccn12 | 125.6%
10 | CC1(C)Cc2nc(C(C)(C)C)ncc2C(NC(=O)C2(N)CC2)C1 (configuration not stated) | 76.58%
11 | Fc1cccc(CN2CCC(c3noc(-c4ccccn4)n3)CC2)c1F | 179%
12 | Cc1cnn(CC2CCCCN2C(=O)CN(C)C2CC2)c1 (configuration not stated) | 4.023%
13 | COc1c(CNCc2ccnc(N3CCCC3)c2)c(C)nn1C | 5.629%
14 | Cc1ccc(C2(O)CCN(C(=O)Cn3cc(C)c(=O)[nH]c3=O)CC2)nc1 | 116.3%
15 | O=C(Nc1ccc(Cn2cccn2)cc1)N1CCC(CO)CC1 | 5.025%
16 | O=C(CNC(=O)c1ccoc1)NCCOc1ccc2c(c1)CCC2 | 14.09%
17 | NC(=O)NCC(=O)N1C[C@H]2CC[C@@H]1CN(C1Cc3ccccc3C1)C2 | -1.297%
18 | CC(NC(=O)N1CCc2ccccc2C1)c1nncn1C (configuration not stated) | -2.02%
19 | N#Cc1c(SCCN2CCCCCC2)sc2c(O)cc(O)nc12 | 100.4%
20 | CC(=O)N[C@@H]1CN(C(=O)c2cc(C)oc2C)C[C@H]1c1ccc(C)o1 | -1.342%
21 | CCOc1ncnc2c1CCN(c1cc(C(F)(F)F)ncn1)CC2 | 1.194%
22 | COc1ccc(OC)c(-n2c(COC(C)C)n[nH]c2=O)c1 | -3.997%

Row | SMILES | Percent Effect
23 | CN(C)c1cccc(C2CCN(C3COCC3O)CC2)n1 (configuration not stated) | 145.5%
24 | CC(C)(C)c1cc(NC(=O)CN2CCC(N3CCNC3=O)CC2)on1 | 95.17%
25 | Cn1ncc(N2CCC(CNC3CC(c4ccccc4)C3)CC2)cc1=O (configuration not stated) | 0.2132%
26 | Cc1cc(C)c(CNC(=O)NC2CCN(C(=O)C(C)C)CC2)c(C)c1 | 11.56%
27 | CCN1CCCC1CN(CCN(C)C)S(=O)(=O)c1ccccc1C#N (configuration not stated) | -13.86%
28 | Cl.Cn1nc(C2CCCN(Cc3cccs3)C2)c2nccnc21 (configuration not stated) | 122.9%
29 | Cc1cc(C)c(Cn2cncn2)cc1CN1CC[C@H](CO)[C@@H](O)C1 | 2.193%
30 | CCN1Cc2ccccc2CC2(CCN(CC(=O)O)CC2)C1=O.O=C(O)C(F)(F)F | 108.1%
31 | Nc1ncc(C(=O)N2CCC3(CCCO3)CC2)c(-c2ccccc2)n1 | -10.16%
32 | Cn1cncc1CN1CC[C@](C)(O)[C@@H](Oc2cccc(F)c2)C1 | 104.7%
33 | CN(CCc1ccccn1)C(=O)c1ccccc1F | -16.13%
34 | CN(C)C(CNCc1nc(-c2ccsc2)no1)c1ccsc1 (configuration not stated) | 7.6%
35 | CC(C)n1cnnc1CCNCc1cn(CCC(N)=O)c2ccccc12 | -8.335%
36 | O=c1cc(N2CCCCC2)cnn1CC(O)C(F)(F)F (configuration not stated) | 110.9%
37 | Cc1noc(C)c1NC(=O)NC1CCN(C(=O)OC(C)(C)C)CC1 | -1.211%
38 | COCCN(Cc1ccccn1)C(=O)C1CCCCCN1C (configuration not stated) | -8.345%
39 | c1cc(-c2ccc(CN3CCC4(CCNCC4)CC3)s2)[nH]n1 | 13.89%
40 | CC(=O)c1ccc(CN2C[C@@H](CN3CCC(O)CC3)[C@@H](CO)C2)cc1 | -12.65%
41 | COc1ccccc1C(=O)Nc1ccc([C@@H](O)[C@H]2COCC(=O)N2)cc1 | -5.781%
42 | CCOc1cc(C(=O)N(C)C)ccc1NC(=O)c1ccsc1 | -5.987%
43 | CCc1nc(CNC(=O)C2CCC(=O)N(Cc3ccccc3F)C2)no1 (configuration not stated) | -29.1%
44 | CCS(=O)(=O)NCCNC(=O)N(Cc1ccc(C)o1)C(C)C | -16.03%

Row | SMILES | Percent Effect
45 | COc1ccccc1C1(CNc2cn[nH]c(=O)c2Cl)CCOCC1 | -1.761%
46 | CCNc1ncnc2c1CN(C1CCCNCC1)C(=O)CN2C (configuration not stated) | 112.3%
47 | N#Cc1cc2c(nc1O)CCCCC2 | 109.4%
48 | CO[C@H]1CN(C(=O)c2ccc(C)o2)[C@@H]2CCCO[C@H]12 | 2.722%
49 | Cc1ccc(CN(C)C(=O)CN2CCCC2c2cnn(C)c2)o1 (configuration not stated) | -1.976%
50 | CCC1CCCCN1C(=O)Cn1nc(-c2ccc(C)o2)cc(N)c1=O (configuration not stated) | 125.9%
51 | O=C(O)C(F)(F)F.O=C1C[C@H]2[C@@H](CCN2C(=O)c2ccccc2)N1CCN1CCOCC1 | -5.805%
52 | CCC1CN(c2cnn(C)c(=O)c2Br)CCO1 (configuration not stated) | 20.16%
53 | CS(=O)(=O)N1CCOC2(CCCC2)C1 | -2.404%
54 | O=C(Cc1cccnc1)N1C[C@@H]2CC[C@H](C1)N(Cc1ccccc1)C2=O | -0.7591%
55 | Cc1ccc(NC2CCN(C(=O)Cc3csc(C)n3)CC2)nn1 | 1.97%
56 | CCN(CC)Cc1cc(C(=O)N2CCC3(CCN(C)CC3)C2)c(C)o1 | 8.973%
57 | CN1CCC(CCNC(=O)c2ccc(N(C)S(C)(=O)=O)cc2Cl)CC1 | -5.905%
58 | COCCN1CCN(Cc2cccc(C(=O)N(C)C)c2)CC1C (configuration not stated) | -4.413%
59 | CS(=O)(=O)CCOCCNc1cncc(Br)c1 | -7.579%
60 | Cc1ccc(C)c2c(O)cc(CN3CCC(=O)NCC3C)nc12 (configuration not stated) | -0.2793%
61 | O=C([C@H](O)c1ccccc1)N1CCN(c2cccc(Cl)c2)C(=O)C1 | -7.931%
62 | COCCN1CCC(CNC(=O)C2(c3cccc(Cl)c3)CC2)C1 (configuration not stated) | 119%
63 | CC1COCCN1Cc1nc(-c2cccc(Br)c2)no1 (configuration not stated) | 7.569%
64 | CCN1CCN(c2ccc(C(=O)NCc3cc(C)no3)cc2F)CC1 | -18.85%
65 | Cn1ncnc1-c1ccnc(NCc2ccncc2)n1 | 2.269%
66 | CCc1ccc2nc(C)cc(C(=O)N[C@@H]3C[C@@H](CO)N(C)C3)c2c1 | 90.46%

Row | SMILES | Percent Effect
67 | CCc1nccn1C1CCCN(C(=O)c2cncn2-c2ccccc2)C1 (configuration not stated) | -5.728%
68 | COCC1CN(C(=O)c2ccoc2)Cc2cnn(CC3CCOCC3)c21.O=C(O)C(F)(F)F (configuration not stated) | 114.4%
69 | CN(C)c1nc2c(c(N(C)C)n1)CCN(C(=O)CN1C[C@@H]3CC[C@H]1C3)C2 | -4.711%
70 | CC(NS(=O)(=O)CCCC#N)c1cccc(-n2cccn2)c1 (configuration not stated) | -70.87%
71 | Cc1cccc2c1nc1n2[C@@H](CNC(=O)C2CCOCC2)COC1 | -17.69%
72 | CCc1[nH]c2c(CNC(=O)C3CNC(=O)C3)cc(C)cc2c1C (configuration not stated) | -7.809%
73 | CC1CCCN(C(=O)CNC(=O)c2ccoc2)C1 (configuration not stated) | 104.6%
74 | C[C@@H]1CN(C2(C(=O)N(C)C)Cc3ccccc3C2)C[C@H](C)O1 | 1.411%
75 | Cn1nc(C2CCN(C(=O)c3cccs3)CC2)c2cccnc21 | 107.6%
76 | O=C(c1cc(C2CC2)on1)N1CCC(Oc2ncccc2Br)CC1 | 12.65%
77 | C[C@H]1C[C@H]2CN(C(=O)c3cccc4c3OCCO4)CC[C@H]2O1 | 2.231%
78 | Cc1noc(C)c1CNC(=O)NCCOc1ccc(F)cc1F | -6.419%
79 | Cc1cc(-c2cnc(NC3CCCC3)nc2-c2ccc(C)o2)on1 | 122.4%
80 | CC1=C(C(=O)NCc2cccnc2-n2cnc3ccccc32)OCCO1 | -15.12%
81 | O=C(COCc1nc(-c2ccncc2)no1)NC1CCCCC1 | -10.3%
82 | CCc1nnc(CN2CCC(C3CCCCCN3C(C)=O)CC2)o1.Cl (configuration not stated) | 2.52%
83 | Cc1sc(C(=O)NC(C)C)cc1S(=O)(=O)N(C)C | 135.1%
84 | Cc1ccc(C)c2c(O)cc(CN3CCNC(=O)C3C)nc12 (configuration not stated) | -11.58%
85 | Cc1ccc(F)c(C(=O)N2C[C@@H](C(=O)O)[C@H](c3ccccc3)C2)c1Cl | 13.68%
86 | Cc1cc(-c2cccnc2)nc(C2CCCN2S(C)(=O)=O)n1 (configuration not stated) | 97.49%
87 | CC(C)c1cc(N2CCC[C@H](N)C2)n2nccc2n1 | 19.12%
